Here are results for 17 compounds from PubChem BioAssay (NCATS).

Test [1] is described as follows: Quantitative High-Throughput drug screen in 47 multiple myeloma cell lines against the NCATS MIPE library collection: XG1_PLB cell viability assay (AID 1919866). Also: nearly all actives have a fitted effect of over 35% in size. In a few lines: (§1)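 ATP-based CellTiter-Glo luminescence after 48 h drug exposure (37 °C, 5% CO2) of 500 myeloma cells per well. DMSO-only wells set 100% viability, media-only wells 0%; MIPE 4.0 library added by pin tool.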

A short description of test [2]: Quantitative High-Throughput drug screen in 47 multiple myeloma cell lines against the NCATS MIPE library collection: VP6_DJ cell viability assay (AID 1919867). Also: nearly all actives have a fitted effect of over 40% in size. The essentials:
as §1

Test [3] is described as follows: Quantitative High-Throughput drug screen in 47 multiple myeloma cell lines against the NCATS MIPE library collection: PE2_PLB cell viability assay (AID 1919869). Also: nearly all actives have a fitted effect of over 35% in size. In a few lines: as §1
Test [4] in a line: Quantitative High-Throughput drug screen in 47 multiple myeloma cell lines against the NCATS MIPE library collection: PCM6_Riken cell viability assay (AID 1919870). Also: nearly all actives have a fitted effect of over 30% in size. In a few lines: as §1
Test [5] is described as follows: Quantitative High-Throughput drug screen in 47 multiple myeloma cell lines against the NCATS MIPE library collection: RPMI8226_ATCC cell viability assay (AID 1919871). Also: nearly all actives have a fitted effect of over 30% in size. The essentials:
as §1

Test [6] can be described thus: Quantitative High-Throughput drug screen in 47 multiple myeloma cell lines against the NCATS MIPE library collection: OPM2_DSMZ cell viability assay (AID 1919872). Also: nearly all actives have a fitted effect of over 30% in size. The essentials: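 Luminescent ATP measurement with CellTiter-Glo gives viability, scaled between DMSO-only wells (100%) and media-only wells (0%). Cells, 500 per well, faced library compounds for 48 hours at 37C.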

The nature of test [7]: Quantitative High-Throughput drug screen in 47 multiple myeloma cell lines against the NCATS MIPE library collection: KMS11_JCRBsus cell viability assay (AID 1919873). Also: nearly all actives have a fitted effect of over 50% in size. In a few lines:
as §1

Test [8] in a line: Quantitative High-Throughput drug screen in 47 multiple myeloma cell lines against the NCATS MIPE library collection: UTMC2_PLB cell viability assay (AID 1919868). Also: nearly all actives have a fitted effect of over 55% in size. Conditions: CellTiter-Glo ATP luminescence, 48 h; viability (% of DMSO control): at 45.8 µM (top of the series). In a few lines:
as §1
(In general: ATP-based viability assays read luminescence as a measure of living cells.)

The nature of test [9]: Quantitative High-Throughput drug screen in 47 multiple myeloma cell lines against the NCATS MIPE library collection: KMS28BM_JCRB cell viability assay (AID 1919874). Also: nearly all actives have a fitted effect of over 35% in size. The essentials: as §1

Inconclusive results are not listed. Active and inactive are the calls of the source. Calls follow the shape of the dose curve; as a rule, active = well fitted cell-killing curve with a large enough effect; inconclusive = small, poorly fitted or top-dose-only effect, or effect the other way; inactive = no such curve, though single readings can be large or run the other way.
Potency is read from the fitted curve at half-maximal effect.

Turning to `NC(=O)Nc1cc(-c2ccc(CN3CCOCC3)cc2)sc1C(N)=O`, the Potency in [1] was 0.132 µM (active); in test [2], 0.833 µM (active); in test [3], 1.48 µM (active); in [4] it was 1.66 µM (active); in test [5], 7.43 µM (active); in test [6], 14.8 µM (active). Besides, in [7], the Potency was 11.8 µM (active).
As to `CC[C@@]1([C@@H]2O[C@@H]([C@H]3O[C@@](O)(CO)[C@H](C)C[C@H]3C)C[C@H]2C)CC[C@H]([C@]2(C)CC[C@]3(C[C@H](O)[C@@H](C)[C@@H]([C@@H](C)[C@@H](OC)[C@H](C)C(=O)O)O3)O2)O1`, the Potency was 0.363 µM (active) in test [1]; 0.512 µM (active) in test [2]; 0.182 µM (active) in [8]; 0.323 µM (active) in test [3]; 0.229 µM (active) in [5]; 0.144 µM (active) in test [6]. For the same compound, the Potency was 0.288 µM (active) in test [7] and 0.575 µM (active) in [9].
Consider `CC(O)(C#Cc1ccc2c(c1)N(c1nc(N)ncc1Cl)CC2)c1nccs1` (configuration not stated), for which the Potency is 4.69 µM (active) in test [1]; 5.26 µM (active) in test [2]; 4.18 µM (active) in [8]; 8.33 µM (active) in [3]; 18.7 µM (active) in test [7].
As to `C[C@@H]1C(=O)O[C@H]2CC34[C@H]5C[C@@H](C(C)(C)C)C36[C@H](OC(=O)[C@@H]6O)O[C@@]4(C(=O)O5)[C@]21O` (some centres not stated), the Potency result in [1], in test [2], in test [8], in test [3], in test [5] and in [6] was “inactive” throughout. The Potency result in [7] and in test [9] was “inactive” each time.
On to `CC(C)n1cnc2c(NCCc3ccc(O)cc3)nc(-c3csc4ccccc34)nc21`, for which the Potency in [1] is 3.72 µM (active); in test [2] it was 8.33 µM (active); in test [8], 10.5 µM (active); in test [4], 10.5 µM (active); in [7], 18.7 µM (active).
Consider `COc1cc2ncnc(Nc3cccc(Br)c3)c2cc1OC`, for which the Potency in [1] was 0.0372 µM (active); in test [2], 0.743 µM (active); in test [3], 5.9 µM (active).
On to `COc1cc2c(cc1O)CCC1C2CC[C@@]2(C)C1CC[C@@H]2O` (some centres not stated), for which the Potency was 0.662 µM (active) in test [1]; 2.64 µM (active) in [2]; 0.935 µM (active) in test [8]; 3.72 µM (active) in test [3]; 0.743 µM (active) in test [7]; 0.935 µM (active) in [9].
In the case of `COc1cc2c(cc1OC)[C@@H]1C(=O)c3ccc4c(c3O[C@@H]1CO2)C=CC(C)(C)O4`, the Potency in test [1] was 6.62 µM (active); in test [2] it was 0.0418 µM (active); in test [8], 0.418 µM (active); in [3] it was 7.43 µM (active); in test [4], 7.43 µM (active); in test [7], 0.0418 µM (active). Moreover, in test [9], the Potency was 5.9 µM (active).
As to `CC(=O)O[C@@]12CO[C@H]1C[C@H](O)[C@@]1(C)C(=O)[C@H](O)C3=C(C)[C@@H](OC(=O)C(O)[C@@H](NC(=O)OC(C)(C)C)c4ccccc4)C[C@@](O)([C@@H](OC(=O)c4ccccc4)[C@@H]21)C3(C)C` (some centres not stated), the Potency entry in [1], in test [2], in [8], in test [3], in [4] and in test [7] was “inactive” throughout. In addition, the Potency result in test [9] is “inactive”.
Take `Cc1ccc(O)c(C(CCN(C(C)C)C(C)C)c2ccccc2)c1` (configuration not stated): the Potency result in test [1], in test [2], in [3], in test [4], in [5] and in test [6] was “inactive” each time. Further, in test [7], the Potency entry was “inactive”.
Turning to `C[C@@H]1[C@H](C)CC[C@]2(C(=O)O)CC[C@]3(C)C(=CC[C@@H]4[C@@]5(C)C[C@@H](O)[C@H](O)[C@@](C)(CO)[C@H]5CC[C@]43C)[C@@H]12`, the Potency entry in test [1], in test [2], in test [8], in test [3], in test [4] and in test [7] was “inactive” throughout. Also, the Potency result in test [9] was “inactive”.
Consider `O=C(O)c1ccc(Nc2ncc3c(n2)-c2ccc(Cl)cc2C(c2c(F)cccc2F)=NC3)cc1`, for which the Potency in test [1] is 0.418 µM (active); in test [2] it was 5.9 µM (active); in [8], 1.66 µM (active); in test [4] it was 16.6 µM (active); in test [5] it was 14.8 µM (active).
Consider `C[C@H](O)[C@@H]1C(=O)N2C(C(=O)O)=C(S[C@@H]3CN[C@H](CNS(N)(=O)=O)C3)[C@@H](C)[C@@H]12`, for which the Potency result in [1], in test [2], in [8], in [4], in [7] and in test [9] was “inactive” in each case.
As to `O=C(Nc1ccc(Oc2ccnc3[nH]ccc23)c(F)c1)c1cccn(-c2ccc(F)cc2)c1=O`, the Potency in test [1] was 26.4 µM (active); in test [2], 20.9 µM (active); in [4], 23.5 µM (active). Besides, the Potency result in test [8], in [3], in [6] and in [9] was “inactive” throughout.
On to `CC1(C)[C@H](O[C@H]2O[C@H](C(=O)O)[C@@H](O)[C@H](O)[C@H]2O[C@@H]2O[C@H](C(=O)O)[C@@H](O)[C@H](O)[C@H]2O)CC[C@@]2(C)[C@H]1CC[C@]1(C)[C@H]2C(=O)C=C2[C@H]3C[C@@](C)(C(=O)O)CC[C@]3(C)CC[C@]21C`, for which the Potency entry in test [1], in test [2], in test [3], in [4] and in [6] was “inactive” throughout.
On to `C=C(C)[C@@H]1CC[C@]2(C(=O)O)CC[C@]3(C)[C@H](CC[C@@H]4[C@@]5(C)CC[C@H](O)C(C)(C)[C@@H]5CC[C@]43C)[C@@H]12`, for which the Potency result in test [1], in [3], in test [6] and in test [7] was “inactive” in each case. In addition, the Potency in test [2] was 7.43 µM (active); in test [5], 5.26 µM (active).
As to `COc1cc(O)c2c(c1)C1OC1C[C@H](O)[C@H](O)C(=O)C=CC[C@H](C)OC2=O` (some centres not stated), the Potency is 2.64 µM (active) in [1]; 10.5 µM (active) in test [8]; 2.35 µM (active) in [3]; 2.35 µM (active) in test [4]; 3.72 µM (active) in test [5]; 2.64 µM (active) in test [6]. Also, the results for the Potency in test [7] and in test [9] were 2.35 µM (active) and 3.72 µM (active), respectively.
